The sample as a whole holds a higher share of hits than the screen did.
HT1080 IDH1KD tx: kills HT-1080 cells with IDH1 knockdown; HT-1080 IDH1 knockdown viability, ATP luminescence, 48 h; Potency, µM (highest dose often 46.1 µM), for inactives: at the top dose activity, negative = toxicity, usual class: cytotoxic; actives 2% (n = 360,000); AID 686971;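 further: potency means the concentration at half of the fitted maximal effect; 0% = DMSO wells and -100% = cell-free medium wells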
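In this qHTS, HT-1080 cells depleted of IDH1 are exposed for 48 h at 37 °C to compound titrations. Toxicity is scored from CellTiter-Glo luminescence, with DMSO as full viability and medium alone as none.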
DT40 TDP1 no CPT: qHTS for Inhibitors of human tyrosyl-DNA phosphodiesterase 1 (TDP1): qHTS in cells in absence of CPT; DT40 Tdp1-/- hTDP1 cells, no CPT, ATP luminescence, 48 h; Potency, µM (series often up to 46.2 µM), for the others: at the top dose activity change, negative = growth inhibition, actives largely listed as inhibitors; actives 15% (n = 420,000); further: potency means the concentration at half of the fitted maximal effect; nearly all actives have a fitted effect of over 55% in size
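Chicken DT40 Tdp1-/- cells complemented with human TDP1, screened without camptothecin (DMSO vehicle only), 400 cells/well. Compounds pin-transferred, cells incubated at 37 °C for at least 48 hr. Growth read as ATP-dependent luminescence (CellTiter-Glo, 30 min at RT).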
HT1080-NT tox: kills 2HG-producing HT-1080-NT fibrosarcoma cells | AID 686970 | HT-1080-NT fibrosarcoma viability, CellTiter-Glo ATP luminescence, 48 h | actives 1.6% (n = 360,000) | Potency, µM (doses to about 46.1 µM), inactives show top-dose activity, negative = less viability, usual class: cytotoxic;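 further: NT is the 2HG producing partner of a matched IDH1 knockdown line; potency means the concentration at half of the fitted maximal effect; 0% = DMSO-treated cells and -100% = media-only wells without cells; nearly all actives have a fitted effect of over 55% in size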
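HT-1080-NT; 750 cells/well; 5% FBS RPMI; 48 h compound, 37 degrees C; CellTiter-Glo luminescence; curve fitting and curve-class assignment.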
DT40 TDP1 CPT: growth inhibition of DT40 Tdp1-/-;hTDP1 cells with camptothecin (screen for TDP1 inhibitors). AID 686979. Potency, µM (highest dose often 46.2 µM), for inactives: at the highest dose activity change, negative = growth inhibition, usual class: inhibitors. actives 12% (n = 420,000). chicken DT40 Tdp1-/-;hTDP1 cells + 20 nM CPT, ATP luminescence, 48 h; further: potency means the concentration at half of the fitted maximal effect; nearly all actives have a fitted effect of over 55% in size
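Cell growth measured by CellTiter-Glo luminescence after a minimum 48 h, 37 C compound exposure with 20 nM CPT in Tdp1-knockout DT40 cells stably expressing hTDP1, seeded 400/well; qHTS titration format.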
12-LOX inh: inhibitors of human 12S-lipoxygenase ALOX12; P18054; purified 12hLO, xylenol orange hydroperoxide absorbance; Potency, µM (top dose mostly 108 µM), for inactives: at the top dose activity change, negative = inhibition, most hits filed as inhibitors; actives 1.1% (n = 580,000); AID 1671190; further: potency means the concentration at half of the fitted maximal effect
Target sequence (P18054 whole entry, looked up): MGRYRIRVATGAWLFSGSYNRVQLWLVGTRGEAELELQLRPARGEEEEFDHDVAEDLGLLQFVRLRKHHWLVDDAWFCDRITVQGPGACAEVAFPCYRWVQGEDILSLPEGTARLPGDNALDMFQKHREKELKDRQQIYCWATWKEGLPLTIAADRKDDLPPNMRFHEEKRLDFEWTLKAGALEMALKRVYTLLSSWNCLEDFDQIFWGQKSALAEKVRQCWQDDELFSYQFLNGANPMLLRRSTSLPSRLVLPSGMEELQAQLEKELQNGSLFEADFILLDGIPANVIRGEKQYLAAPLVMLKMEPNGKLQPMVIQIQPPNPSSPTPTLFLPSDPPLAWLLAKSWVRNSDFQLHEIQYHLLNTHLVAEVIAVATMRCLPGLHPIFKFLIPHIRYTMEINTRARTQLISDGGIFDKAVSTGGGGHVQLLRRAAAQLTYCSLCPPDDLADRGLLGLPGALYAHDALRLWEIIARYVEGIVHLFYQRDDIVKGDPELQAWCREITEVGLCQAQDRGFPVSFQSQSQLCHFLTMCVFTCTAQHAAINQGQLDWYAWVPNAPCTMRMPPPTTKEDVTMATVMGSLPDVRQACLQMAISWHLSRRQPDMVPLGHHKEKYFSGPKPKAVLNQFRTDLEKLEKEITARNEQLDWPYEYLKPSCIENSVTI
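Hydroperoxide product was detected by ferrous iron/xylenol orange as the 573 to 405 nm absorbance ratio. Arachidonic acid at 40 uM (final) was turned over for 30 min at room temperature by 150 nM human 12hLO, pH 7.0 Hepes buffer, after 15 min compound preincubation.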
IL1B secr inh: inhibitors of inflammasome signaling (IL-1 beta secretion). THP-1 LPS/ATP IL-1B secretion, AlphaLISA, 16 h; hits give low values. activity change, % at 57.5 µM. actives 4.7% (n = 360,000). AID 743279; in the data active means activity change below about -50%; inconclusive means mostly about -30% to -49%
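Secreted IL-1B measured by AlphaLISA bead assay after 16 h compound exposure of THP-1 cells; compounds (final up to 57.5 uM) added 1 h before LPS (250 ng/mL) and ATP (1.25 mM) stimulation; lower signal means less secretion.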
Starred values were filed as active, the others as inactive; [ ] = dose if it differs, or a comment. Unless noted, the call rests on the fitted dose curve; in most records, active means well fitted curve in the direction sought with a large enough effect; inconclusive means small, poorly fitted or top-dose-only effect, or another doubt; inactive means no such curve, though single readings can be large; an effect the other way counts as inactive or inconclusive. Unless noted, on the % scale 0 is the no-effect control and ±100 the full control effect.

For CSc1cc(-c2ccccc2)n(C)c(=O)c1C#N the results were HT1080 IDH1KD tx -2.0%, DT40 TDP1 no CPT inconclusive, HT1080-NT tox -20.3%, DT40 TDP1 CPT 19.0%, 12-LOX inh -2.8% and IL1B secr inh -2.4.
Screening O=C(NNC(=S)Nc1ccc(F)c(Cl)c1)C1CC1 returned HT1080 IDH1KD tx 8.8%, DT40 TDP1 no CPT 8.9%, HT1080-NT tox 3.2%, DT40 TDP1 CPT 43.0%, 12-LOX inh 416.8% and IL1B secr inh 3.2.
Cc1ccc(C)c(C(=O)N2CCC(c3nc4c(nnn4Cc4ccccc4)c(=O)[nH]3)CC2)c1 was read as DT40 TDP1 no CPT 8.2µM*, DT40 TDP1 CPT inconclusive and 12-LOX inh -11.5%.
CCOc1cc(CNC(=O)c2ncoc2-c2ccc(OC)cc2)cc(OCC)c1OCC was read as 12-LOX inh 0.4%.
`Cc1ccnc(NC(=O)c2cc([N+](=O)[O-])cc([N+](=O)[O-])c2)c1` gave HT1080 IDH1KD tx -2.9%, DT40 TDP1 no CPT -7.3%, HT1080-NT tox 0.0%, DT40 TDP1 CPT -26.6%, 12-LOX inh inconclusive and IL1B secr inh 9.3.
Screening c1ccc(-c2nc(-c3ccccn3)no2)cc1 returned HT1080 IDH1KD tx 10µM*, DT40 TDP1 no CPT inconclusive, HT1080-NT tox 12.6µM*, DT40 TDP1 CPT 16.4µM*, 12-LOX inh 1.8% and IL1B secr inh 21.7.
Screening O=[N+]([O-])c1ccc(-c2csc(NN=C3CCCC3)n2)cc1 returned HT1080 IDH1KD tx -20.8%, DT40 TDP1 no CPT 10.3µM*, HT1080-NT tox inconclusive, DT40 TDP1 CPT 4.11µM*, 12-LOX inh -5.6% and IL1B secr inh inconclusive.
For Cc1cc(NCC(c2ccccc2)c2ccccc2)n2ncnc2n1 the results were HT1080 IDH1KD tx -6.3%, DT40 TDP1 no CPT inconclusive, HT1080-NT tox 6.7%, DT40 TDP1 CPT inconclusive, 12-LOX inh -5.4% and IL1B secr inh 29.3.
`CCOc1ccc2[nH]c(C(=O)N/N=C/c3ccc(OC)cc3)cc2c1` gave HT1080 IDH1KD tx 1.3µM*, DT40 TDP1 no CPT 0.581µM*, HT1080-NT tox 0.92µM*, DT40 TDP1 CPT 0.581µM*, 12-LOX inh 0.0% and IL1B secr inh 63.2.
For CCOc1cc(N2CCOCC2)c(OCC)cc1NC(C)C(=O)N1CCN(CC)CC1 (configuration not stated) the results were HT1080 IDH1KD tx 17.9%, DT40 TDP1 no CPT -15.9%, HT1080-NT tox 13.9%, DT40 TDP1 CPT 9.0%, 12-LOX inh 3.16µM* and IL1B secr inh 63.7.
COc1ccc(CC(=O)NCc2cccs2)cc1OC was read as HT1080 IDH1KD tx 7.5%, DT40 TDP1 no CPT -5.9%, HT1080-NT tox 7.0%, DT40 TDP1 CPT -13.8%, 12-LOX inh -19.1% and IL1B secr inh 9.7.
For CCOC(=O)c1nc2cc3n(c(C)c-2c1C)C(C)C(CC)=C3C (configuration not stated) the results were HT1080 IDH1KD tx -3.4%, DT40 TDP1 no CPT 18.4µM*, HT1080-NT tox -0.1%, DT40 TDP1 CPT 20.6µM*, 12-LOX inh -3.1% and IL1B secr inh -73.5*.
Cc1cccc(-c2nc(C#N)c(N3CCCCCC3)o2)c1 was read as HT1080 IDH1KD tx 0.4%, DT40 TDP1 no CPT inconclusive, HT1080-NT tox -0.3%, DT40 TDP1 CPT 29.1µM*, 12-LOX inh 8.0% and IL1B secr inh -56.8*.
For CCCCC(=O)Nc1ccc(C)c(S(=O)(=O)N2CCCCCC2)c1 the results were HT1080 IDH1KD tx -9.1%, DT40 TDP1 no CPT inconclusive, HT1080-NT tox -16.6%, DT40 TDP1 CPT inconclusive, 12-LOX inh 465.5% and IL1B secr inh -63.6*.
CCOc1ccc(NC(=O)CN(C)C(=O)c2cc(-c3ccncc3)nc3ccccc23)cc1OCC was read as HT1080 IDH1KD tx 1.5%, DT40 TDP1 no CPT 16.4µM*, HT1080-NT tox -12.5%, DT40 TDP1 CPT inconclusive, 12-LOX inh inconclusive and IL1B secr inh -10.5.
For O=C(Cn1cccc1-c1nc(-c2ccccc2)no1)Nc1cc(F)ccc1Cl the results were 12-LOX inh 15.9%.
Screening COc1ccccc1CCC(=O)Nc1ccc(OC)c(S(=O)(=O)N2CCCCC2)c1 returned HT1080 IDH1KD tx -4.1%, DT40 TDP1 no CPT -27.5%, HT1080-NT tox -1.3%, DT40 TDP1 CPT inconclusive, 12-LOX inh -5.2% and IL1B secr inh 5.9.
`Cc1ccc(S(=O)(=O)CCC(=O)Nc2nnc(-c3cccs3)o2)cc1` gave HT1080 IDH1KD tx -4.5%, DT40 TDP1 no CPT 16.4µM*, HT1080-NT tox -0.5%, DT40 TDP1 CPT inconclusive, 12-LOX inh 5.9% and IL1B secr inh -61.3*.
`CCc1c(C)nc2cc(-c3cc(OC)cc(OC)c3)nn2c1N1CCN(CCN2CCOCC2)CC1` gave HT1080 IDH1KD tx 1.2%, DT40 TDP1 no CPT 16.4µM*, HT1080-NT tox 11.9%, DT40 TDP1 CPT 23.1µM*, 12-LOX inh 76.4% and IL1B secr inh inconclusive.
`CN(C(=O)Cc1nn(C)c(=O)c2ccccc12)C1CCCCCCC1` gave 12-LOX inh -27.4%.
For OCC1(Cc2ccc(Cl)cc2)CCN(Cc2ccc(F)c(F)c2)CC1 the results were HT1080 IDH1KD tx inconclusive, DT40 TDP1 no CPT inconclusive, HT1080-NT tox inconclusive, DT40 TDP1 CPT inconclusive, 12-LOX inh 0.0% and IL1B secr inh inconclusive.
Screening Cc1cccc(Cc2cnc(NC(=O)c3cc(=O)c4cc(C)ccc4o3)s2)c1 returned 12-LOX inh 39.3%.
CCOc1ccc(C(=O)Nc2ccc3oc(-c4ccc(C)cc4C)nc3c2)cc1Br was read as DT40 TDP1 no CPT 13µM*, DT40 TDP1 CPT inconclusive and 12-LOX inh -2.4%.
`O=C(NCc1cccs1)c1cc(-c2ccccc2)nc2ccccc12` gave HT1080 IDH1KD tx -0.6%, DT40 TDP1 no CPT 20.6µM*, HT1080-NT tox -4.1%, DT40 TDP1 CPT 23.1µM*, 12-LOX inh -2.5% and IL1B secr inh 12.4.
O=C(CN1CCCc2nc(-c3ccccc3)ncc2C1=O)NCCCN1CCCC1=O was read as 12-LOX inh 47.0%.
For CN(C)/C=N/c1ncc(C(=O)c2ccc(-c3ccccc3)cc2)s1 the results were HT1080 IDH1KD tx -25.9%, DT40 TDP1 no CPT inconclusive, HT1080-NT tox -22.9%, DT40 TDP1 CPT -10.6%, 12-LOX inh 11.3% and IL1B secr inh -52.5*.
Screening CCc1nc2ccc(C(=O)NCc3ccc(OC)cc3)cn2c1N(CCC(C)C)CCN(C)C returned HT1080 IDH1KD tx inconclusive, DT40 TDP1 no CPT 16.4µM*, HT1080-NT tox inconclusive, DT40 TDP1 CPT inconclusive, 12-LOX inh -4.0% and IL1B secr inh -14.7.
CCn1nc(C(=O)OCC(=O)Nc2nc(-c3ccc(C)c(C)c3)cs2)c2ccccc2c1=O was read as 12-LOX inh -41.5%.
Screening COc1ccc(-n2nnnc2C2c3ccccc3C(=O)N2C2CCN(Cc3ccccc3)CC2)cc1 (configuration not stated) returned HT1080 IDH1KD tx 2.5%, DT40 TDP1 no CPT 16.4µM*, HT1080-NT tox 7.8%, DT40 TDP1 CPT inconclusive, 12-LOX inh -12.4% and IL1B secr inh 1.7.

Assay outcomes as filed in PubChem.
